In all, about 35,000 sequences were measured (“fluorescence intensity (a.u.)”: median about 10,000, highest 2% from about 52,000 on). Many of the other results were omitted from the sample, so the highest values are more common in it than they were.
Each sequence was assayed against T1, OsWOX13 (Oryza sativa, UniProt Q5QMM3 1-267) (assay: protein-binding microarray (RPBM); PBS, 2% BSA, 51.3 ng/ul salmon testes DNA, 50 uM zinc acetate, 200 nM TF, 25 C, 1 h; high values mean tight binding). Conditions: protein: recombinant; tags: N-terminal polyhistidine and DsRed monomer fusion (pET32a); label: CyDye5-dUTP incorporated in the synthesized complementary strand; 3' TTTTT single-stranded linker to array surface; dsDNA, one strand shown.
T1 sequence: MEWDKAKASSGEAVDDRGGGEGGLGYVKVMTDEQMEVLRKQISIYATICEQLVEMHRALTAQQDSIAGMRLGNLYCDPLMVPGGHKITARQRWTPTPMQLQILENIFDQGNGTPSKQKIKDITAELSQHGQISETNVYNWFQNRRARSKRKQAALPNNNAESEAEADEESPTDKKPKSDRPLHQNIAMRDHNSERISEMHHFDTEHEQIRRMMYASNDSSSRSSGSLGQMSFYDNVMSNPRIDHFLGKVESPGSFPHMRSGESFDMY
Method in brief: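 In PBS with 2% BSA, salmon testes DNA and 50 µM zinc acetate, 200 nM protein was incubated on a custom Agilent array at 25 °C for 1 h and then washed off. The array had been made double-stranded by primer extension with Cy5-dUTP and blocked with 2% BSA. The proteins were transcription factors fused N-terminally to polyhistidine and DsRed, expressed in E. coli BL21-CodonPlus and purified on Ni–NTA. The binding signal is per-feature fluorescence intensity (arbitrary units) from an Axon 4000B scanner.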

Sequence | binding signal
AGCCTAATTAATCTATAATTAGAGAATGTTTACTGTAGCACGGAGTCACCTAGTGCAG | 46200 fluorescence intensity (a.u.)
TGTTTTCCTAAGTGATTGGTGGGAAACCTCGTAGGATAAGCGGAGTCACCTAGTGCAG | 9180 fluorescence intensity (a.u.)
ATCACATAAAATTCCAGGGTTAATTGGATCCATGCTACTGCGGAGTCACCTAGTGCAG | 8150 fluorescence intensity (a.u.)
GGTTGATTGTGAAGTTAATTATTTAACATCTCAATTATAACGGAGTCACCTAGTGCAG | 32800 fluorescence intensity (a.u.)
TGGGCGGTTAATTTGACTTCGATGTTCAGTACCTTGTGGGCGGAGTCACCTAGTGCAG | 4180 fluorescence intensity (a.u.)
ACTCACGCGCAATTAGCTGGTTTTGATGGGTCAGGAGGAACGGAGTCACCTAGTGCAG | 5020 fluorescence intensity (a.u.)
TCCTTTATTATCTGTAATTGTAAAATCTTCAGATGAACACCGGAGTCACCTAGTGCAG | 6210 fluorescence intensity (a.u.)
ATGATTTTGTTTTGTTTTGCGAATAATTTTGGCGCCTCAACGGAGTCACCTAGTGCAG | 6150 fluorescence intensity (a.u.)
ACTATGCCAATTAAAATAAATCAATACAATAGGTATGATTCGGAGTCACCTAGTGCAG | 9790 fluorescence intensity (a.u.)
GTTTGATTGCACATTATGTCCTTGGAGTTCTTCAACATAGCGGAGTCACCTAGTGCAG | 55700 fluorescence intensity (a.u.)
ACACAATTATGTCAAGTTCAATTCTCAAGTTTGAATTGGGCGGAGTCACCTAGTGCAG | 5050 fluorescence intensity (a.u.)
CTCTCTCCTTGGCCTCTTCCTCCCTGGTCGGTAGCGCAGCCGGAGTCACCTAGTGCAG | 59600 fluorescence intensity (a.u.)
TGATTAAATATAACTAAACTGTCAACGACATAATGCATTACGGAGTCACCTAGTGCAG | 3470 fluorescence intensity (a.u.)
CTTTGATTACATCAAGCCACTGAATTATCAGTTATAATCTCGGAGTCACCTAGTGCAG | 23100 fluorescence intensity (a.u.)
TAATCAATTAAGAAATTAATTAATCCTTTGCTCCCTGATTCGGAGTCACCTAGTGCAG | 54400 fluorescence intensity (a.u.)
TCATCAGTTAATTAATACATGCATATTATATTATATAGGGCGGAGTCACCTAGTGCAG | 20200 fluorescence intensity (a.u.)
GTCAACTGGAAATTGAAATTCAGCCAAAATTAGTGATCAGCGGAGTCACCTAGTGCAG | 4850 fluorescence intensity (a.u.)
ATGAATTGTTAATTTTGCAAGCTGAACTTCTCATGTTTGGCGGAGTCACCTAGTGCAG | 11100 fluorescence intensity (a.u.)
CAATTGTCCGGATTGAGATATGACTGAAGCGGATGCTGGACGGAGTCACCTAGTGCAG | 3220 fluorescence intensity (a.u.)
TCTAATTTATTAGAGCGCCACATGACGGCTTGAGAGCGTTCGGAGTCACCTAGTGCAG | 19200 fluorescence intensity (a.u.)
ACTAATTTCATAACTCTCCTGGAAACCGTGAGATGAATCTCGGAGTCACCTAGTGCAG | 6360 fluorescence intensity (a.u.)

Sequence | binding signal
GAGCAGATGATTAGTGAAGGTGTAACCCCTAACATCGTTACGGAGTCACCTAGTGCAG | 12900 fluorescence intensity (a.u.)
ACTAATTACACAGAATGCATGTAAATTACGAGACGAATCTCGGAGTCACCTAGTGCAG | 31200 fluorescence intensity (a.u.)
TAGTAATTGATTGCTGCCAAGATTACATTACTGCCCAATACGGAGTCACCTAGTGCAG | 65500 fluorescence intensity (a.u.)
AGCTATTAGTAGATTGGCTATAAATGAATTGGAGTTAGTACGGAGTCACCTAGTGCAG | 14900 fluorescence intensity (a.u.)
CAAATTGAAGAGGATGCATGAATTGGATTTGCAGGAGAAGCGGAGTCACCTAGTGCAG | 5250 fluorescence intensity (a.u.)
AGAGGGTGGGGACATGGGGATTGATTTCACCTGTAGGATTCGGAGTCACCTAGTGCAG | 3430 fluorescence intensity (a.u.)
TCGCCAATGATTGATCGCCTCATTCCCTCCTCCTCCTCCTCGGAGTCACCTAGTGCAG | 57300 fluorescence intensity (a.u.)
TCTAATTGAAATTATTGTGTTTATGTATAAAGACAAATACCGGAGTCACCTAGTGCAG | 24900 fluorescence intensity (a.u.)
AATAAAATAAATGATCAAATGAATTATGAAAACTCGTGACCGGAGTCACCTAGTGCAG | 5260 fluorescence intensity (a.u.)
GGTGATTAGACCGGTGATCTATACCGGTCAGACCGATAGCCGGAGTCACCTAGTGCAG | 47800 fluorescence intensity (a.u.)
AAACCCTTAATTGCTCATGATTTTGCCATTATAATATAGGCGGAGTCACCTAGTGCAG | 44600 fluorescence intensity (a.u.)
TTTTAAATTTCATTATATAATGATTAATTTGGGAATGAGGCGGAGTCACCTAGTGCAG | 30800 fluorescence intensity (a.u.)
GGCCTAATTCATTGACGGGAACTAAGTGGGCTGAATTCGTCGGAGTCACCTAGTGCAG | 7250 fluorescence intensity (a.u.)
TTAATTGATTGATTGATTGATTAATCCGTTGTGAATCTAACGGAGTCACCTAGTGCAG | 61500 fluorescence intensity (a.u.)
ATCACACCCTAAATTGACTGTATTTGTGCTGAATTTTACACGGAGTCACCTAGTGCAG | 12300 fluorescence intensity (a.u.)
CAGGTAATGGATTGATTGCAGGGTTGGGATTTGACCAGGTCGGAGTCACCTAGTGCAG | 51800 fluorescence intensity (a.u.)
GGTTGTTAGCACATGATTAATTGTATTAAAACAACTTAAACGGAGTCACCTAGTGCAG | 3580 fluorescence intensity (a.u.)
ACTAGCTAAATTATACCATGTTAACTTATACTATATTAGTCGGAGTCACCTAGTGCAG | 9700 fluorescence intensity (a.u.)
ACTGATTAGTGGATATGCTTTATATATGTAATTAGGATGCCGGAGTCACCTAGTGCAG | 53000 fluorescence intensity (a.u.)
GTTCGCGTGATTAATCAAAGCCTATTCCTTGTCACTATGACGGAGTCACCTAGTGCAG | 12400 fluorescence intensity (a.u.)
AATTGATTATTCCTAACAACATTCCGCGGATTAATTTTCTCGGAGTCACCTAGTGCAG | 15500 fluorescence intensity (a.u.)

Source: article PMC7819943, “Rice protein-binding microarrays: a tool to detect cis-acting elements near promoter regions in rice”
